From PubChem BioAssay AID504720 (Sanford-Burnham Center for Chemical Genomics, 2011)
The campaign covered roughly 350,000 compounds. About 1,100 (0.31%) were called active. The sample as a whole holds a higher share of actives than the screen did. Values without a mark were called inactive. Cut-off read from the data, not from the text of the source: active = activation above about 50%; inactive = the rest.

molecular target: Endoribonuclease toxin MazF (Escherichia coli (strain K12)) (UniProt P0AE70); assay: activators of E. coli MazEF toxin-antitoxin RNase, primary screen, biochemical, fluorescence, uHTS (AID 504720); details: FAM/BHQ RNA-DNA oligo cleavage fluorescence, 5 h, at 20 µM, active compounds read high
Sequence (P0AE70 whole entry, looked up): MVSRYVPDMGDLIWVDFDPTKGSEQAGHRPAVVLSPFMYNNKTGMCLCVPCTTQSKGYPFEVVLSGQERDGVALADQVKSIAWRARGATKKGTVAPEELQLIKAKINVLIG

| SMILES | activation |
| --- | --- |
| CC(C)c1nc(SCC(=O)Nc2cccc(C(=O)O)c2)c2c3c(sc2n1)CCCC3 | 3.75% |
| COc1cc(/C=N/NC(=O)c2cccnc2)ccc1OC(=O)c1cccc(Br)c1 | 8.67% |
| COc1ccc(Cn2c(O)c(/C=C3/C=CC=N3)c(=O)[nH]c2=O)cc1 | 79.2% (active) |
| Cc1ccn2c(=O)c(NC(=O)c3cccc4ccccc34)c(C)nc2c1 | 4.6% |
| CCCCN1C(=O)/C(=C/C=C2/C=Cc3ccccc3N2CC)SC1=S | 18.5% |
| Cc1nc(Nc2ccc(S(=O)(=O)N3CCCC3)cc2)c2nnn(Cc3ccccc3)c2n1 | 12.1% |
| COc1cc(S(=O)(=O)N2CCN(C(=O)C3CC3)CC2)ccc1NC(C)=O | 3.42% |
| COC(C/C=C/C(=O)[C@@H](C)OCc1ccccc1)OC | -1.24% |
| CC(C)NC(=O)C(=O)NCCCOC(C)C | 15.5% |
| COc1cc(C(=O)NCc2nnc(SCC(=O)Nc3nc4ccc(C)cc4s3)o2)cc(OC)c1OC | 12.4% |
| O=C(COc1ccc(S(=O)(=O)N2CCCCC2)cc1)NCc1ccccn1 | 9.35% |
| Cc1ccccc1CSc1nnc(-c2cccnc2)n1N | -17.4% |
| O=C(CN1CCOCC1)Nc1ccccc1 | 6.62% |
| CC(C)c1ccc(NC2CCCN(C(=O)c3ccncc3)C2)cc1 (configuration not stated) | 5.6% |
| CCCCCCNCCn1cnc2c(N)ncnc21 | 2.79% |
| CCc1ccc2nc(Nc3ncc(C(C)=O)c(C)n3)nc(C)c2c1 | -3.52% |
| COc1ccc(CNC(=O)CCC(=O)Nc2nnc(C(C)C)s2)cc1 | 7.7% |
| Cc1nn2c3cc(N4CCOCC4)ccc3nc2c2ccccc12 | 31.7% |
| O=C(NCC12CC3CC(C1)CC(CNC(=O)N1CCCC1)(C3)C2)N1CCCC1 | -3.78% |
| O=C1NC(=O)N(c2ccc(F)cc2)C(=O)/C1=C/c1ccc2c(c1)CCCN2Cc1ccccc1 | 50.1% (active) |
| C/C(CC(=O)NCc1ccc(Cl)cc1)=N\NC(=O)COc1ccc(C)cc1Br | -5.14% |
| O=C(c1ccc(Cl)cc1)N1N=C(c2ccccn2)CC1(O)C(F)(F)F (configuration not stated) | 7.8% |

| SMILES | activation |
| --- | --- |
| Cc1ccc(CNC(=O)CSc2nnc3c(n2)[nH]c2ccc(F)cc23)cc1 | 18.4% |
| O=c1o[nH]c(-c2ccccc2)c1N=Nc1c(F)cccc1Cl | -10.5% |
| NC1=NC(=O)C(Cc2cccc(Cl)c2Cl)S1 (configuration not stated) | -10% |
| O=C1CC(Sc2ncn[nH]2)C(=O)N1c1ccccc1 (configuration not stated) | 3.68% |
| O=C(COC(=O)c1ccc(F)cc1F)Nc1ncccn1 | -2.63% |
| CSc1ccccc1C(=O)OCC(=O)N1CCN(C(C)=O)CC1 | 1.11% |
| CCC(=O)Nc1cccc(NC(=O)c2cccnc2)c1 | 335% (active) |
| CN(C)Cc1c(O)ccc2occ(C(O)c3ccccc3)c12 (configuration not stated) | 8.71% |
| O=c1oc2ccccc2cc1-c1csc(Nc2ccc(O)cc2)n1 | 78.3% (active) |
| COc1c(C)c2c(c(O)c1C/C=C(\C)CCC(=O)O)C(=O)OC2 | 6.86% |
| COc1ccc(NC(=O)CSc2nnc(-c3ccccc3F)n2C2CC2)cc1S(N)(=O)=O | 3.2% |
| Cc1ccc(N=Cc2c(O)n(-c3nccs3)c(=O)c3ccccc23)c(C)c1 | 1250% (active) |
| CCOC(=O)c1c(C)[nH]c(C)c1C(=O)COC(=O)/C=C/c1cccc([N+](=O)[O-])c1 | 3.22% |
| Cc1nc(SCC(=O)Nc2cc(C)on2)c2c3c(sc2n1)CCCC3 | 63.5% (active) |
| COc1cc(S(=O)(=O)N(Cc2cccs2)C2CC2)ccc1-n1cnnn1 | 7.76% |
| Cc1ccccc1OCc1nnc(SCC(=O)N2c3ccccc3Sc3ccc(Cl)cc32)o1 | -5.1% |
| CC(=O)NC(C)(C)C1CC=C(C)/C(=N\O)C1 (configuration not stated) | 6.07% |
| O=c1c2ccccc2nc(/C=C/c2ccco2)n1-c1ccccc1O | -0.876% |
| CCOc1ccc(C(C(=O)NCCOC)N(CCOC)C(=O)CCC(=O)Nc2ccccn2)cc1 (configuration not stated) | -1.66% |
| CCOCCOC(=O)C1=C(C)N(C)C(=O)NC1c1ccccc1F (configuration not stated) | 7.27% |
| O=C1N[C@H](Cc2c[nH]c3ccccc23)COC(=O)[C@H](Cc2ccc(F)cc2)C/C=C\C[C@H]1CC(=O)N(CCO)Cc1ccccc1 | -14.8% |
| Oc1ccc(N2CCN(C(=S)NCc3ccccc3)CC2)cc1 | -1.54% |

| SMILES | activation |
| --- | --- |
| Cc1[nH]c(C)c(S(=O)(=O)N2CCC(C)CC2)c1C(=O)N1CCCC1 | 1.65% |
| COCCNC(=S)N1CCN(C)CC1 | -2.39% |
| CCCN=C1N(C)C[C@@H]2[C@@H]3C(=O)N(Cc4ccccc4)C(=O)[C@@H]3[C@](C)(C(=O)OC)N12 | 3.52% |
| Cn1nc(C(F)(F)F)cc1-c1ccc(/C=C(\C#N)C(=O)c2cccc(C(F)(F)F)c2)s1 | 730% (active) |
| Cc1cc(C)cc(Oc2c(C(F)(F)F)oc3cc(OCC(=O)O)ccc3c2=O)c1 | 2.37% |
| Cn1cccc1/C=C1\SC(=S)N(NC(=O)c2ccc(Cl)cc2)C1=O | 140% (active) |
| Cc1nc(Nc2ccccc2F)c2nnn(Cc3ccccc3Cl)c2n1 | 61.6% (active) |
| C=CC[C@H](CC(=O)N(CCO)Cc1ccccc1)C(=O)N[C@@H](COC(=O)[C@@H](CC=C)Cc1ccc(F)cc1)Cc1ccccc1 | -7.46% |
| C[C@@H](Nc1nc(-c2ccccc2)nc2c1oc1ccccc12)C(=O)O | 0.442% |
| O=C(COC(=O)c1ccccc1C(=O)N1CCN(c2ccccc2)CC1)NCc1ccccc1 | 67.3% (active) |
| CN(CCNC(=O)c1cc2c(-c3ccccc3F)nn(C)c2s1)C1CCCCC1 | 18.1% |
| CN(C)c1ccc(C2N(C)C(=O)c3ccccc3N2C)cc1 (configuration not stated) | -0.422% |
| CCn1nc(C(=O)NNC(=O)C2CSC3(C)CCC(=O)N23)c2ccccc2c1=O (configuration not stated) | 1.5% |
| Cc1nc([N+](=O)[O-])cn1CC(=O)Nc1ccc(Cl)cc1 | 7.49% |
| CC(C)(C)OC(=O)CNC(=O)c1[nH]cnc1C(=O)N[C@@H](CCCCN)C(=O)OC(C)(C)C | -1.01% |
| COc1cccc(OC)c1CN(C)C(=O)c1cnccc1C(F)(F)F | -0.62% |
| Cc1cccc(-n2c(O)c(C=Nc3ccccc3N)c(=O)[nH]c2=O)c1 | 10.4% |
| Cc1scc(C(=O)NNC(=S)NCc2ccccc2)c1C | 51.1% (active) |
| COCCn1c(SCC(=O)Nc2ccc(F)cc2F)nc2c(c1=O)SCC2 | 7.1% |
| CCOC(=O)N1CCN(C(=O)CN(C2CCCCC2)S(C)(=O)=O)CC1 | -5% |
| COc1cc(N2CCCC2)c(OC)cc1/C=C(/C#N)c1cccc(Br)c1 | -128% |
| CCC(=O)OCc1c(C(F)(F)F)nn(C)c1Oc1cccc(C(F)(F)F)c1 | -2.22% |

| SMILES | activation |
| --- | --- |
| CN=C(c1ccccc1)c1c(C)cccc1C | 0.32% |
| CC(C)CCNC(=O)c1ccc2c(Cl)c3c(nc2c1)CCC3 | 0.61% |
| O=C(COC(=O)Cn1[nH]c(=O)c2ccccc2c1=O)Nc1ncc(Cl)cc1Cl | -9.39% |
| COc1cccc2c1OCC(CN1CCN(C3CCCCC3)C(CCO)C1)=C2 (configuration not stated) | 0.264% |
| COc1cc(OC)c(C(=S)N2CCCC2)cc1OC | 9.16% |
| O=C(COC(=O)CNC(=O)C1CCCCC1)NCc1ccccc1 | 0.98% |
| C=CC[C@@H](CC(=O)NCCO)C(=O)N[C@H](C)COC(=O)[C@@H](CC=C)CC(=O)OC(C)(C)C | -0.071% |
| Cc1ccnc(N2CCN(C(=O)CSc3nc4ccccc4nc3N3CCCCC3)CC2)c1 | -5.31% |
| CN(CC(=O)Nc1ccc(F)c(F)c1F)C(=O)Cn1cnc2c1c(=O)n(C)c(=O)n2C | 3.59% |
| CCCCCCCC(=O)NC(Nc1ccccc1OC)C(Cl)(Cl)Cl (configuration not stated) | -13.4% |
| OCC[C@H]1C[C@H](O)[C@@H](O)[C@]2(CCc3ccccc3O2)O1 | 2.25% |
| O=C1C2(Cl)C3(Cl)C4(Cl)C(Cl)(Cl)C5(Cl)C3(Cl)C1(Cl)C5(Cl)C24Cl (configuration not stated) | 65.6% (active) |
| COc1cc(Cl)c(C)cc1NC(=O)COC(=O)c1cc(SC)ccc1Cl | -5.68% |
| Cc1cccc(N=Nc2c(O)[nH]c3ccc(F)cc23)c1 | 946% (active) |
| CC(C)(C)C1CCC(C(=O)Nc2cccnc2)CC1 (configuration not stated) | 5.13% |
| CC(=O)c1ccc(N2CCN(CC(=O)Nc3ccccc3N3CCOCC3)CC2)cc1 | 4.75% |
| CCCNC(=O)c1onc(CSc2ccc(F)cc2)c1C(=O)NC(C)C | 1.76% |
| O=C1/C(=C/c2coc3ccc(O)cc3c2=O)SC(=S)N1c1ccccc1 | -53.2% |
| O=C(CCN1C(=O)/C(=C/c2cccs2)SC1=S)NNC(=O)c1cccc(O)c1 | 96.7% (active) |
| CCOc1ccccc1N1CCN(C(=O)c2ccc3[nH]c(C)c(C)c3c2)CC1 | 9.45% |
| O=S(=O)(c1cnccc1N1CCN(/N=C/c2ccc(Br)cc2)CC1)N1CCCCC1 | -7.86% |
